Inconclusive results are not listed. Activity calls are given as the source filed them. Calls follow the shape of the dose curve; as a rule, active = well fitted curve in the direction sought with a large enough effect; inconclusive = small, poorly fitted or top-dose-only effect, or another doubt; inactive = no such curve, though single readings can be large; an effect the other way counts as inactive or inconclusive.
Key:
[1] = target: Glutathione peroxidase 1 (Homo sapiens) (UniProt P07203); experiment: Primary qHTS Assay for Inhibitors of Recombinant Selenoprotein Glutathione Peroxidase 1 (GPX1) (AID 1845191); also: nearly all actives have a fitted effect of over 65% in size
How it was run: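 GR-coupled assay: compounds preincubated 30 min at room temperature with GPX1, then reaction started with CHP; final 10 nM GPX1, 1 mM GSH, 0.5 mM CHP, 0.5 mM NADPH, 100 nM GR, 0.01% BSA, pH 7.5 Tris buffer. NADPH fluorescence (340/450 nm) read at 0 and 15 min.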

[2] = target: Phospholipid hydroperoxide glutathione peroxidase GPX4 (Homo sapiens) (UniProt P36969); experiment: Primary qHTS Assay for Inhibitors of Recombinant Selenoprotein Glutathione Peroxidase 4 (GPX4) (AID 1845192); also: nearly all actives have a fitted effect of over 65% in size
How it was run: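 GR-coupled assay: recombinant GPX4 preincubated 30 min with compound at room temperature; final 200 nM GPX4, 1 mM GSH, 0.5 mM cumene hydroperoxide, 0.5 mM NADPH, 100 nM GR, 0.01% BSA, pH 7.5 Tris. NADPH fluorescence (340/450 nm) read at 0 and 15 min.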

[3] = target: Luciferin 4-monooxygenase (Photinus pyralis) (UniProt P08659); experiment: Primary firefly luciferase (FLuc) qHTS assay for identification of artifact compounds. (AID 1845220); also: nearly all actives have a fitted effect of over 60% in size
How it was run: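 D-luciferin and ATP (10 uM each, final) in Tris acetate buffer pH 7.6 were incubated with compounds for 15 min at room temperature. The reaction was started with 10 nM Photinus pyralis luciferase and luminescence read after 5 min. Percent inhibition was fitted to a 4-parameter Hill equation.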

[4] = tested on: Nanoluciferase (engineered Oplophorus gracilirostris luciferase); experiment: Primary Nanoluciferase (NLuc) qHTS assay for identification of artifact compounds. (AID 1845222); also: series mostly up to about 54 µM
How it was run: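 Diluted conditioned medium from NLuc-expressing S16 cells treated with compounds for 15 min at room temperature, then Nano-Glo substrate added; luminescence read after 5 min. Percent inhibition versus no-enzyme and DMSO controls fitted to 4-parameter Hill equation.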

[5] = Primary redox qHTS assay for identification of artifact compounds. (AID 1845223)
How it was run: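 Amplex Red (25 uM) and HRP (250 mU/mL) in HBSS, with compounds for 15 min, then 250 uM DTT for 30 min, room temperature, dark. Fluorescence 525/598 nm read; normalized to DMSO and 10 uM DA3003; Hill fit.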

Measured: Potency

Sequence of Phospholipid hydroperoxide glutathione peroxidase GPX4 (Homo sapiens) (P36969 whole entry, looked up): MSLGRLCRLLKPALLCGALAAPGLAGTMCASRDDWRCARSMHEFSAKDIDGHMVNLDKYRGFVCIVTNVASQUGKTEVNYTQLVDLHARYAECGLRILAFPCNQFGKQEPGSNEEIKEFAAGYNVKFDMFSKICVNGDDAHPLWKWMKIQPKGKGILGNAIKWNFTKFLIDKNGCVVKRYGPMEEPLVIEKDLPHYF
Sequence of Glutathione peroxidase 1 (Homo sapiens) (P07203 whole entry, looked up): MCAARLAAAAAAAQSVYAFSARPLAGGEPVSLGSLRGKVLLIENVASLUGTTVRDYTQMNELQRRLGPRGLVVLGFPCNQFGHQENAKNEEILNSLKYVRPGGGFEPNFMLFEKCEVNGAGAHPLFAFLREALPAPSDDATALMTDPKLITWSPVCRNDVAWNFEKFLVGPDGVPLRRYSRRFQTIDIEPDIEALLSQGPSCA

COc1cc(C2Oc3c(OC)cc(CCCO)cc3C2CO)ccc1O[C@H]1O[C@H](C)[C@@H](O)[C@H](O)[C@@H]1O (stereo partly specified)
inactive: all assays above

CC/C=C\CCO[C@@H]1O[C@H](CO[C@@H]2OC[C@H](O)[C@H](O)[C@H]2O)[C@@H](O)[C@H](O)[C@H]1O
inactive: all assays above

O=C(O)c1cc(-c2c(-c3ccccc3)nn3ccccc23)n[nH]c1=O
inactive: all assays above

C/C=C/C=C/C(O)=C1\C(O)=C(C)C(=O)[C@@]2(C)OC(=O)[C@@](C)(NC(=O)/C=C/C(=O)O)[C@@H]12
inactive: all assays above

C/C(=C/CO)CC[C@@H]1[C@@](C)(O)CCC2C(C)(C)CCC[C@]21C (stereo partly specified)
inactive: all assays above

COC(=O)C1=CO[C@@H](O[C@@H]2O[C@H](CO)[C@@H](O)[C@H](O)[C@H]2O)[C@H]2[C@@H]1C=C[C@@]21C=C([C@H](C)O)C(=O)O1
inactive: all assays above

Nc1nc(Nc2ccc(S(N)(=O)=O)cc2)n(C(=S)Nc2c(F)cccc2F)n1
inactive: all assays above

CO[C@H]1C[C@@H]2CC[C@@H](C)[C@@](O)(O2)C(=O)C(=O)N2CCCC[C@H]2C(=O)O[C@H]([C@H](C)C[C@H]2CC[C@@H](OP(C)(C)=O)[C@H](OC)C2)CC(=O)[C@H](C)/C=C(\C)[C@@H](O)[C@@H](OC)C(=O)[C@H](C)C[C@H](C)/C=C/C=C/C=C/1C
not listed: [5]
inactive: all other assays above

COc1cc(/C=C/CO)cc(OC)c1O[C@@H]1O[C@H](CO[C@@H]2O[C@H](CO)[C@@H](O)[C@H](O)[C@H]2O)[C@@H](O)[C@H](O)[C@H]1O
inactive: all assays above

OC[C@H]1O[C@@H](OCCc2ccccc2)[C@H](O[C@@H]2OC[C@](O)(CO)[C@H]2O)[C@@H](O)[C@@H]1O
inactive: all assays above

Nc1ccc(-c2cccc3c(=O)cc(N4CCOCC4)oc23)cc1
inactive: all assays above

C=C1CCC2C(C)(C(=O)O)CCCC2(C)C1CC/C(=C\CO)CO (stereo unspecified)
inactive: all assays above

COc1c(/C=C/C(C)(C)O)ccc2c1C(=O)OCc1cc(C)cc(O)c1O2
not listed: [5]
inactive: all other assays above

COc1cc(C(=O)O)ccc1OC1OC(CO)C(O)C(O)C1O (stereo unspecified)
inactive: all assays above

COC(=O)C(C)C1CCC2(C)C(=O)C=CC(C)(O)C2C1O (stereo unspecified)
inactive: all assays above

CC(O)(CC(=O)O)CC(=O)OCc1ccc(O[C@@H]2O[C@H](CO)[C@@H](O)[C@H](O)[C@H]2O)cc1 (stereo partly specified)
not listed: [5]
inactive: all other assays above

COc1cc(O)c2c(c1)C1=CC(O)C(O)CC1(C)OC2=O (stereo unspecified)
inactive: all assays above

COc1ccc(-c2c(-c3cc(C(=O)O)ccn3)ncn2C)cc1
inactive: all assays above

Cc1ccc([N+](=O)[O-])cc1S(=O)(=O)N(C)/N=C/c1cnc2ccc(Br)cn12
not listed: [5]
inactive: all other assays above

Cc1cccc(C)c1-n1c(=O)c2cnc(Nc3ccc(N4CCN(C)CC4)cc3)nc2n2c3ccccc3nc12
inactive: all assays above

C/C(=C\CCC(C)CCO)C(=O)OC1(C)CCC2C(C(=O)O)=COC(OC3OC(CO)C(O)C(O)C3O)C21 (stereo unspecified)
inactive: all assays above

COC(=O)c1ccccc1O[C@@H]1O[C@H](CO)[C@@H](O)[C@H](O)[C@H]1O[C@@H]1O[C@@H](C)[C@H](O)[C@@H](O)[C@H]1O
inactive: all assays above

O=C(O)c1ccc(OC2OC(CO)C(O)C(O)C2O)cc1 (stereo unspecified)
inactive: all assays above

CC1(C)CCCC2(C)C(CO)C(CO)=CCC12 (stereo unspecified)
inactive: all assays above
